# Assay results published in PubChem BioAssay.
# Activity calls are given as the source filed them. The rule behind the calls is not given here.
# Test system: Aerobactin synthetase IucA (Klebsiella pneumoniae hvKP1)
# Experiment: Biochemical IucA enzyme inhibition primary screen of the Spectrum library (AID 1346200);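 note: 100% = wells without compound and 0% = wells lacking enzyme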
# Conditions: malachite green pyrophosphate, A620, at 8 µM, stronger effect = lower value
row,Structure (SMILES),activity remaining
1,O=C(O)c1ccccc1OP(=O)(O)O,116% (inactive)
2,CO[C@H]1C[C@H](O[C@H]2[C@H](C)[C@@H](OC3O[C@H](C)C[C@H](N(C)C)[C@H]3O)[C@@H](C)C[C@]3(CO3)C(=O)[C@H](C)[C@@H](O)[C@@H](C)[C@@H](C)OC(=O)[C@@H]2C)O[C@@H](C)[C@@H]1O (some centres undefined),107% (inactive)
3,CC[C@@H](CO)NCCN[C@@H](CC)CO,102% (inactive)
4,Cc1cc(=O)oc2cc(O)c(O)cc12,118% (inactive)
5,Cc1noc(NS(=O)(=O)c2ccc(N)cc2)c1C,117% (inactive)
6,CC(C(=O)O)c1ccc2c(c1)[nH]c1ccc(Cl)cc12 (centres undefined),109% (inactive)
7,CC1(C)C(=O)C=C[C@@]2(C)C1CC(=O)[C@]1(C)C2CC[C@@]2(C)[C@H](c3ccoc3)OC(=O)[C@H]3O[C@]321 (some centres undefined),116% (inactive)
8,CC(=O)O[C@H]1CC[C@@]2(C)C(C[C@@H](OC(C)=O)[C@]3(C)C2CC[C@@]2(C)[C@H](c4ccoc4)OC(=O)[C@H]4O[C@]423)C1(C)C (some centres undefined),82.9% (inactive)
9,CC(=O)OCC[C@H](C)CCC=C(C)C,104% (inactive)
10,NC(N)=NCCN1CCCCCCC1,104% (inactive)
11,COc1cccc(OC)c1C(=O)N[C@@H]1C(=O)N2[C@@H]1SC(C)(C)[C@@H]2C(=O)O,85.9% (inactive)
12,Oc1c(I)cc(Cl)c2cccnc12,126% (inactive)
13,C=CCCCCCCCCCCCC(O)CC(O)CO (centres undefined),76.1% (inactive)
14,C=C1c2c(Cl)ccc(O)c2C(O)=C2C(=O)[C@]3(O)C(O)=C(C(N)=O)C(=O)[C@@H](N(C)C)[C@@H]3[C@@H](O)[C@H]12,109% (inactive)
